Common to all, as to assay: NCI-60 one-dose screen, 48 h (100 = growth as untreated, 0 = no growth, -100 = all killed)
Holding throughout (conditions): 10 µM unless noted

In assay [1] the test system is SK-MEL-2 melanoma.
Assay [2] deals with EKVX NSCLC.
For assay [3], the system named is SN12C renal.
Assay [4] deals with UO-31 renal.
In assay [5] the test system is TK-10 renal.
Assay [6] deals with A498 renal.
Assay [7] deals with CCRF-CEM leukemia.
In assay [8] the test system is MOLT-4 leukemia.
In assay [9] the test system is SR leukemia.
In assay [10] the test system is RPMI-8226 leukemia.
For assay [11], the system named is OVCAR-8 ovarian.
In assay [12] the test system is OVCAR-5 ovarian.
The subject of assay [13] is OVCAR-4 ovarian.
Assay [14] has as its system SK-OV-3 ovarian.
Assay [15] relates to IGROV1 ovarian.
Assay [16] has as its system OVCAR-3 ovarian.
Assay [17] relates to HS 578T breast.
Assay [18] deals with NCI/ADR-RES ovarian.

Nine compounds from PubChem BioAssay (NCI) can be followed below.

About 83,000 compounds went through this panel and 20% of them were active in at least one assay; those are over-represented in the sample as a whole.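 The test compound was applied at a single concentration to cells in 96-well plates for 48 hours, and percent growth was recorded.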 Values without a mark were called inactive. Active and inactive are the calls of the source. The calls were made as follows: active = growth percent below 10; inactive = the rest.

Take `Cc1ccc2[nH]c3nc4cccnc4c(C)c3c2c1`: the growth was 119% in assay [1]; 9.94% (active) in assay [2]; 88.4% in [3]; 62.8% in [4]; 38.7% in [5]; 92.7% in assay [6]. For the same compound, the growth was 85.9% in assay [7]; 81.9% in assay [8]; 2.59% (active) in assay [9]; 69.6% in assay [10]; 88.3% in [11]; 59.6% in assay [12]. Moreover, the growth in assay [13] was 87.1%; in [14], 88%; in assay [15] it was 85.8%; in [16], 99.8%; in assay [17] it was 93.2%; in assay [18] it was 83.2%.
Regarding `Cc1ccc(/C=C2/C(=O)Nc3cc(Cl)c(-c4csc(N)n4)cc32)cc1`, the growth in assay [1] was 49.3%; in assay [2], 62.1%; in assay [3], 81%; in assay [4], 67.4%; in [5], 115%; in assay [6] it was 79.3%. In addition, the growth in [7] was 43.5%; in [8], 51.3%; in assay [9], 23.9%; in assay [10], 50%; in assay [11], 82.6%; in assay [12], 102%. For the same compound, the growth in [13] is 68.7%; in assay [14], 77.7%; in [15], 59.7%; in assay [16], 59.8%; in assay [17], 63.7%; in assay [18], 82.9%.
`CC(C)CNCC(O)COc1ccc(C(C)(C)c2ccc(OCC(O)CNCC(C)C)cc2)cc1` (configuration not stated): the growth in [1] was -6.06% (active); in [2], 69.4%; in assay [3], 67.5%; in assay [4], -32.2% (active); in assay [5] it was 66.6%; in assay [6] it was 59.8%. Besides, the growth was 0.812% (active) in assay [7]; -35.8% (active) in [8]; -38.7% (active) in assay [9]; -9.88% (active) in [10]; 53.4% in assay [11]; 80.8% in assay [12]. Further, the growth is 81% in [13]; 86.9% in assay [14]; 47.4% in assay [15]; 44.5% in [16]; 65.4% in assay [17]; 86.7% in assay [18].
`CCCCCCCCCCCCCCCCNc1ccccc1`: the growth in assay [1] was 90%; in assay [2], 106%; in [3], 70.7%; in assay [4], 57.9%; in [5], 90.9%; in assay [6], 114%. In addition, the growth in assay [7] is 44.4%; in [8] it was 43.1%; in assay [9] it was 75.1%; in assay [10], 52.5%; in [11], 91.8%; in [12], 115%. Moreover, the growth in assay [13] was 105%; in assay [14], 103%; in [15], 91.6%; in [16], 104%; in [17], 108%; in assay [18], 104%.
For `CCOc1ccc(-n2c(-c3cc(OC)c(OC)c(OC)c3)nnc2-c2ccc(OC)cc2N)cc1`, the growth in assay [1] is 65.6%; in assay [2], 82.4%; in [3] it was 91.5%; in [4], 57.4%; in [5], 70%; in assay [6], 67.3%. For the same compound, the growth in [7] is 42.3%; in assay [8], 36.8%; in assay [9] it was 19.3%; in assay [10], 82.6%; in [11] it was 64.5%; in assay [12], 95.5%. In addition, the growth is 74.7% in assay [13]; 75.2% in assay [14]; 57.2% in [15]; 53.6% in assay [16]; 77.7% in [17]; 77.1% in [18].
`CCNc1ncnc2n[nH]nc12`: the growth in assay [1] is 104%; in [2] it was 94.7%; in assay [3] it was 102%; in assay [4], 98.4%; in assay [5], 91.9%; in assay [6], 102%. Further, the growth is 87.5% in assay [7]; 100% in [8]; 94% in [9]; 95.5% in assay [10]; 99.6% in assay [11]; 103% in assay [12]. In addition, the growth is 94.7% in [13]; 101% in assay [14]; 111% in assay [15]; 106% in assay [16]; 103% in assay [17]; 108% in assay [18].
In the case of `CC(C)CNCC(=O)Nc1ccc(Cc2ccc(NC(=O)CNCC(C)C)cc2)cc1`, the growth in [1] is 87.6%; in assay [2], 67.9%; in [3], 49.7%; in assay [4] it was 38.4%; in [5], 84.8%; in [6], 47.2%. The growth was 26.4% in [7]; 23.1% in assay [8]; 6.24% (active) in assay [9]; 32.8% in assay [10]; 62.1% in [11]; 72.8% in assay [12]. Further, the growth in [13] is 71.6%; in [14] it was 84.1%; in [15], 47.2%; in [16], 74.5%; in assay [17], 65.1%; in assay [18] it was 78.2%.
As to `CCN(CC)CCC(C(=O)O)(c1ccccc1)c1ccccc1`, the growth is 112% in assay [1]; 96.1% in assay [2]; 103% in [3]; 89.1% in assay [4]; 97.9% in assay [5]; 102% in assay [6]. Also, the growth in assay [7] was 96.6%; in assay [8], 89.4%; in assay [9] it was 95.7%; in [10] it was 104%; in [11], 113%; in assay [12], 106%. The growth is 102% in assay [13]; 92% in assay [14]; 102% in [15]; 110% in assay [16]; 95.3% in assay [17]; 97.8% in assay [18].
Turning to `C#CC(=O)/C=C/CCCCCCC#CC(=O)CCC(=O)C#CCCCCCC/C=C/C(=O)C#C`, the growth in assay [1] is 82.1%; in assay [2] it was 25.4%; in assay [3], -24.5% (active); in assay [4], -90.7% (active); in [5], 32.5%; in [6], 93.4%. Besides, the growth was -45.5% (active) in assay [7]; -32.2% (active) in assay [8]; -34.8% (active) in [9]; -31.6% (active) in assay [10]; 8.53% (active) in assay [11]; 57.7% in [12]. Besides, the growth in assay [13] is 23.5%; in assay [14] it was 91.8%; in assay [15], -39.5% (active); in assay [16], 7.03% (active); in assay [17] it was 47%; in assay [18], 11%.
